# Legend:
# [1] = tested on: RIVA; test: growth inhibition by drug plus 177Lu-lilotomab satetraxetan (1 - RLU/untreated control) (fraction); higher = stronger inhibition; details: 177Lu-lilotomab satetraxetan 0.5 ug/ml
# In short: (§1)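 Plates pre-printed with the Selleck Cambridge Cancer Compound library at 10/100 nM (RIVA) or 10/1,000 nM (U-2932) received 3,000 cells/well. These cells had been washed after 18 h untreated or with a radiolabelled anti-CD37 antibody conjugate (~600 MBq/mg; 0.5 µg/ml RIVA, 1 µg/ml U-2932). Growth inhibition was obtained from RealTime-Glo luminescence in relation to untreated no-drug wells. Each daily read from day 3, taken after 1 h at 37°C, was converted as 1 − RLU/mean of 48 such wells per plate.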
# [2] = tested on: U-2932; test: growth inhibition by drug alone (1 - RLU/untreated control) (fraction); higher = stronger inhibition; details: 177Lu-lilotomab satetraxetan 0 ug/ml
# In short: as §1
# [3] = tested on: RIVA; test: as above; details: 177Lu-lilotomab satetraxetan 0 ug/ml
# In short: as §1
# [4] = tested on: U-2932; test: growth inhibition by drug plus 177Lu-lilotomab satetraxetan (1 - RLU/untreated control) (fraction); higher = stronger inhibition; details: 177Lu-lilotomab satetraxetan 1 ug/ml
# In short: as §1
Compound,"growth inhibition by drug plus 177Lu-lilotomab satetraxetan ([1]; 100 nM, time (day): 5)","growth inhibition by drug plus 177Lu-lilotomab satetraxetan ([1]; 100 nM, time (day): 6)","growth inhibition by drug alone ([2]; 10 nM, time (day): 3)","growth inhibition by drug alone ([2]; 10 nM, time (day): 4)","growth inhibition by drug alone ([2]; 10 nM, time (day): 5)","growth inhibition by drug alone ([2]; 10 nM, time (day): 6)","growth inhibition by drug alone ([2]; 1000 nM, time (day): 3)","growth inhibition by drug alone ([2]; 1000 nM, time (day): 4)","growth inhibition by drug alone ([2]; 1000 nM, time (day): 5)","growth inhibition by drug alone ([2]; 1000 nM, time (day): 6)","growth inhibition by drug alone ([3]; 10 nM, time (day): 3)","growth inhibition by drug alone ([3]; 10 nM, time (day): 4)","growth inhibition by drug alone ([3]; 10 nM, time (day): 5)","growth inhibition by drug alone ([3]; 10 nM, time (day): 6)","growth inhibition by drug alone ([3]; 100 nM, time (day): 3)","growth inhibition by drug alone ([3]; 100 nM, time (day): 4)","growth inhibition by drug alone ([3]; 100 nM, time (day): 5)","growth inhibition by drug alone ([3]; 100 nM, time (day): 6)","growth inhibition by drug plus 177Lu-lilotomab satetraxetan ([4]; 10 nM, time (day): 3)","growth inhibition by drug plus 177Lu-lilotomab satetraxetan ([4]; 10 nM, time (day): 4)","growth inhibition by drug plus 177Lu-lilotomab satetraxetan ([4]; 10 nM, time (day): 5)","growth inhibition by drug plus 177Lu-lilotomab satetraxetan ([4]; 10 nM, time (day): 6)","growth inhibition by drug plus 177Lu-lilotomab satetraxetan ([4]; 1000 nM, time (day): 3)","growth inhibition by drug plus 177Lu-lilotomab satetraxetan ([4]; 1000 nM, time (day): 4)","growth inhibition by drug plus 177Lu-lilotomab satetraxetan ([4]; 1000 nM, time (day): 5)","growth inhibition by drug plus 177Lu-lilotomab satetraxetan ([4]; 1000 nM, time (day): 6)","growth inhibition by drug plus 177Lu-lilotomab satetraxetan ([1]; 10 nM, time (day): 3)","growth inhibition by drug plus 177Lu-lilotomab satetraxetan ([1]; 10 nM, time (day): 4)","growth inhibition by drug plus 177Lu-lilotomab satetraxetan ([1]; 10 nM, time (day): 5)","growth inhibition by drug plus 177Lu-lilotomab satetraxetan ([1]; 10 nM, time (day): 6)","growth inhibition by drug plus 177Lu-lilotomab satetraxetan ([1]; 100 nM, time (day): 3)","growth inhibition by drug plus 177Lu-lilotomab satetraxetan ([1]; 100 nM, time (day): 4)"
C[C@@H](N)[C@H]1CC[C@H](C(=O)Nc2ccncc2)CC1,0.463,0.469,–,–,–,–,–,–,–,–,–,–,–,–,–,–,–,–,–,–,–,–,–,–,–,–,–,–,–,–,–,–
O=C(Nc1ccc(OC(F)(F)F)cc1)c1sccc1NCc1ccnc2ccccc12,0.33,0.355,0.0561,-0.00441,-0.0537,-0.177,0.00246,-0.0266,-0.0424,-0.000118,-0.0142,-0.0478,-0.122,-0.26,-0.426,-0.341,-0.386,-0.562,-0.0212,0.051,0.0902,0.117,-0.0347,0.0399,0.0489,0.0855,0.534,0.568,0.593,0.603,0.0922,0.306
Cn1nnc2c(C(N)=O)ncn2c1=O [Temozolomide],0.53,0.509,0.0892,0.0648,-0.0333,-0.0967,-0.0354,0.0378,-0.0162,-0.101,0.0977,0.0337,-0.0714,-0.291,0.0972,0.055,0.0367,-0.03,0.00136,0.0294,0.0193,0.0893,-0.0214,0.119,0.126,0.194,0.398,0.513,0.538,0.549,0.493,0.527
Nc1nccc(Oc2ccc(NC(=O)c3c[nH]cc(-c4ccc(F)cc4)c3=O)cc2F)c1Cl,0.425,0.43,-0.0716,-0.0777,-0.0731,-0.06,-0.103,-0.0916,-0.0987,-0.109,-0.189,-0.254,-0.278,-0.424,-0.523,-0.459,-0.483,-0.598,-0.0906,-0.0231,0.0271,0.0973,-0.0589,0.0171,0.0665,0.209,0.468,0.516,0.536,0.547,0.364,0.43
Cc1ccc(S(=O)(=O)C=CC#N)cc1,0.47,0.452,0.107,0.0923,-0.0275,-0.041,-0.00518,0.09,0.058,-0.0332,0.0697,-0.00988,-0.0606,-0.287,0.12,0.0423,0.00106,-0.129,0.00206,0.0303,0.0547,0.0948,0.00618,0.193,0.194,0.225,0.414,0.5,0.522,0.534,0.401,0.472
COc1ccc(CCN2CCN(CCCc3ccccc3)CC2)cc1OC,0.119,0.162,0.0269,-0.00972,-0.0184,-0.287,-0.032,-0.091,-0.153,-0.298,-0.0905,-0.186,-0.542,-0.55,-0.612,-0.501,-0.797,-0.809,-0.0743,-0.0209,0.0479,0.0237,0.0208,0.0062,0.0376,0.127,0.23,0.322,0.343,0.385,0.0167,0.137
CCN(CC)C(=S)SSC(=S)N(CC)CC [Disulfiram (Antabuse)],0.394,0.386,0.0412,0.0424,-0.018,-0.236,0.981,0.982,0.981,0.981,-0.0278,-0.1,-0.147,-0.282,-0.227,-0.194,-0.203,-0.423,0.000112,0.0295,0.0516,0.0837,0.981,0.983,0.982,0.983,0.402,0.529,0.548,0.549,0.209,0.379
O=C(Cc1ccc(-c2ccc(OCCN3CCOCC3)cc2)cn1)NCc1ccccc1,0.863,0.881,0.144,0.134,0.0891,0.0449,0.964,0.971,0.975,0.978,0.0653,0.0193,-0.0159,-0.201,0.766,0.708,0.676,0.605,0.0847,0.112,0.111,0.18,0.968,0.977,0.981,0.983,0.466,0.544,0.565,0.575,0.833,0.839
